The list is not random: actives were taken first. Their share in the collection is about 1.6%.
N-glyco inh – blocks N-linked glycosylation in D54 reporter cells; D54 ERlucT glycosylation luciferase reporter, 24 h; percent of 100 nM tunicamycin response; reporter increase, % at 12.5 µM; hit rate 0.23% among 360,000; AID 588692;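 active means mean luciferase reporter signal, scaled so untreated is 0 and the glycosylation-blocking control 100, at or above a set limit in every replicate; inconclusive means mean reaches the limit but not every replicate does; inactive means mean below the limit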;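 further: luciferase carries N-glycosylation sites so blocking glycosylation raises the light; 0% = median of neutral control wells and 100% = median of 100 nM tunicamycin wells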
RAD54 branch – blocks human RAD54 Holliday junction branch migration | Q92698 | FAM/BHQ fluorescence | inhibition, % at 10.4 µM | hit rate 0.14% among 360,000 | AID 602329;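 active means mean normalized replicate activity at least 40 and at least half of replicates scoring 40 or more; inconclusive means only one of the two criteria met; inactive means mean below 40 and under half of replicates reaching 40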;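 further: 0% = median of neutral control wells and 100% = median of positive control wells; inhibitors cause a drop in the FAM fluorescence signal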
Target sequence (Q92698 whole entry, looked up): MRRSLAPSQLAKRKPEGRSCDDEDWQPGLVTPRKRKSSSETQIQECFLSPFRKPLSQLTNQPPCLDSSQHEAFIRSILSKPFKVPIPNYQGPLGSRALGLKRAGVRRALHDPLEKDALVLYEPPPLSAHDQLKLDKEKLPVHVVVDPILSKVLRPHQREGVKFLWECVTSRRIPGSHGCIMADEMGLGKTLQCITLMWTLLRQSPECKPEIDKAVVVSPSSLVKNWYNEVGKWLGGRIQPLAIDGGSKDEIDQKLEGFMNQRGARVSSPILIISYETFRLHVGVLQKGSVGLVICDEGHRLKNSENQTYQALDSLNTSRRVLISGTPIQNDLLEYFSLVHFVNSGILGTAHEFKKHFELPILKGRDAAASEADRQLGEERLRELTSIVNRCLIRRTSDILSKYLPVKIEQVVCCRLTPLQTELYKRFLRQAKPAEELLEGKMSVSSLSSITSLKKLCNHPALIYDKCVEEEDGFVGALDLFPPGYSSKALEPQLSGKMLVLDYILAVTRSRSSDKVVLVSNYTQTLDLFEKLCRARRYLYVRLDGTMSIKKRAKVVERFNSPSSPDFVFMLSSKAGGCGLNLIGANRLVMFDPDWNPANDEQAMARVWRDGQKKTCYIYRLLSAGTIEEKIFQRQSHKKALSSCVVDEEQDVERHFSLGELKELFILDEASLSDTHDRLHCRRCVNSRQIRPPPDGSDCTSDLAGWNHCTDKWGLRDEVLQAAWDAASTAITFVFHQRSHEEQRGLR
Myeloid diff MLP – compounds promoting myeloid differentiation | ER-HoxA9 myeloid progenitors, lysozyme-GFP differentiation, flow cytometry | calls only at 10 µM | hit rate 1% among 360,000;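 active means normalized GFP-positive differentiation at or above the plate's own cutoff, the solvent-only control mean plus 3 SD; inconclusive means no clear call, values can overlap the other calls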;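 further: cells exposed to compound for four days before flow analysis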
Vif inh – HIV Vif inhibition | HEK293T cells, Vif self-association by quenched fluorescence, imaging, 24 h | inhibition, % at 7.49 µM | hit rate 0.35% among 340,000; in the data active means inhibition above about 50%, passing the limit was not always enough; inconclusive means no clear call, values can overlap the other calls; inactive means below about 31%
ABCB6 inh MLPCN – blocks the human ABCB6 transporter; fluorescence ratio to DMSO, % at 10 µM; K562-ABCB6 porphyrin accumulation, flow cytometry, 1 h; stronger effect = lower value; hit rate 0.19% among 360,000;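 active means fluorescence ratio to DMSO below 75%, the collection mean minus 3 SD; inconclusive means too few cells collected in the well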;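 further: signal is porphyrin accumulated inside mitochondria; 100% equals median channel fluorescence of DMSO control wells; lower ratio means ABCB6 inhibition with less porphyrin fluorescence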
* marks the source's active call; other numbers are inactive results; i = inactive; ? = inconclusive; · = not tested or not shown; + = active, no number; ! = a repeat was not active.

SMILES | N-glyco inh | RAD54 branch | Myeloid diff MLP | Vif inh | ABCB6 inh MLPCN
Cc1ccccc1OCC(=O)Nc1ccc(N2CCOCC2)cc1N1CCOCC1 | -2 | -1 | i | -1 | 99
COc1ccc(OC)c(N/C(=N/C(=S)Nc2ccccc2)Nc2nc(C)cc(C)n2)c1 | -4 | -8 | + | 3 | 101
COC(=O)C[C@H]1CC[C@@H](NC(=O)Nc2ccc(C(F)(F)F)cc2)[C@H](CO)O1 | · | 1 | · | · | ·
O=C(Nc1ccc(-c2nc3ccccc3[nH]2)cc1)c1ccc2c(c1)OCO2 | 1 | 8 | i | -8 | 96
Cc1ccc[n+](C2C(c3ccc([N+](=O)[O-])cc3)C(C#N)=C([S-])NC2(O)C2CC2)c1 (stereo unspecified) | 0 | · | i | 4 | 105
COCC#Cc1cnc2c(c1)C(=O)N([C@@H](C)CO)C[C@@H](C)[C@@H](CN(C)S(=O)(=O)c1ccccc1)O2 | · | -9 | · | · | ·
COc1ccc(/C=C2\C(=O)NC(=S)N2C(=O)c2ccc(F)cc2)cc1 | -1 | -41 | i | -10 | 133
CC1CC(C)C[N+](=C2C=C(N3CCCC3)CC(C)(C)C2)C1 (stereo unspecified) | 1 | · | + | -18 | 95
CNC[C@@H]1Oc2ccc(NS(=O)(=O)c3c(C)noc3C)cc2CC(=O)N([C@@H](C)CO)C[C@H]1C | · | 6 | · | · | ·
CCOC(=O)c1ccccc1Nc1cn(C(C)=O)c2ccccc12 | ? | · | + | · | 101
COc1ccc2[nH]c3c4c(ccc3c2c1)C(=O)C=CC4=O | 16 | -11 | · | 52* | 105
C[C@@H](NC(=O)C[C@@H]1C=C[C@@H](NC(=O)C2CCC2)[C@H](CO)O1)c1ccccc1 | · | -1 | · | · | ·
COC(C(=O)Nc1cccc(F)c1)c1ccccc1 (stereo unspecified) | 0 | · | + | 4 | 97
C[C@@H]1CN([C@H](C)CO)C(=O)c2cccc(NC(=O)Nc3cccc4ccccc34)c2O[C@H]1CN(C)S(=O)(=O)c1ccccc1 | · | 7 | · | · | ·
COc1ccc(C(=O)C2CCCN(C(=O)c3c4c(nn3C)CCCC4)C2)cc1F (stereo unspecified) | 1 | · | + | -2 | 136
CC(=O)Nc1cc[n+](C(C)C(=O)c2ccc(Br)cc2)cc1 (stereo unspecified) | -2 | · | + | 0 | 97
COc1ccccc1N1N=C(c2ccc([N+](=O)[O-])cc2)CC1c1ccccc1 (stereo unspecified) | -12 | -1 | + | · | ·
CCOc1ccc(OC(=O)C(CCS(C)(=O)=O)N2C(=O)c3ccccc3C2=O)cc1 (stereo unspecified) | -4 | 7 | + | 5 | 100
CN1CCCNc2nc3ccccc3nc21 | 4 | -11 | + | 3 | 98
COc1ccc(C(=O)c2sc3nc(-c4ccccc4)ccc3c2N)cc1OC | 1 | -2 | + | i | 92
O=C(N/N=C/c1cccc(O)c1)N/N=C/c1cccc(O)c1 | 3 | -15 | + | -3 | 138
CCOc1ccc(Br)cc1C1=CC(=O)C[C@H](c2ccc(OC)cc2)C1 | 9 | 0 | ? | 13 | 105
Cc1ccnc(NC(=O)CCCOc2cc(=O)n(C)c3ccccc23)c1 | 26*! | 4 | i | 97* | 100
C[C@H]1CN([C@@H](C)CO)C(=O)c2cc(NC(=O)C3CC3)ccc2O[C@H]1CN(C)C | · | -1 | · | · | ·
COc1ccc(-c2ccc(C#N)c(SCC(=O)NC3CC3)n2)cc1OC | 0 | · | i | 78* | 105
SMILES | N-glyco inh | RAD54 branch | Myeloid diff MLP | Vif inh | ABCB6 inh MLPCN
CCN(CC)S(=O)(=O)c1cccc(NC(=O)CN2C(=O)NC3(CCC(C)CC3)C2=O)c1 (stereo unspecified) | 32* | -3 | i | 0 | 99
Cc1ccc(-c2nnc(N3CCN(C(=O)COc4cccc(C)c4)CC3)c3ccccc23)cc1 | -4 | · | + | -7 | 99
COC(=O)CCS(=O)(=O)c1nc(-c2ccccc2)cc(C(F)(F)F)n1 | -14 | · | ? | 13 | 99
O=C(CNC(=O)[C@@H]1Cc2ccccc2CN1)NCc1ccco1 | 2 | -1 | + | -5 | 100
COc1ccc([C@H]2CC(=O)C=C(c3cc(Br)ccc3OC)C2)cc1 | 15 | -1 | + | -2 | 97
CCOC(=O)/C(C#N)=C\c1ccc(O)c(OC)c1 | 2 | · | i | -1 | 104
O=C(Nc1ccc(Cl)c(-c2nc3ccccc3[nH]2)c1)c1ccc2c(c1)OCO2 | 0 | -8 | + | -12 | 97
CC(C)C(=O)N=C1SC2CS(=O)(=O)CC2N1Cc1ccccc1 (stereo unspecified) | -1 | -6 | i | 55* | 101
C#CCOCCOCCOCCNc1nc(N2CCN(C(=O)[C@H]([C@@H](C)CC)n3cc(CCCCN)nn3)CC2)nc(N2CCN(C(=O)[C@H](CCCCN)n3cc(CC(C)O)nn3)CC2)n1 (stereo partly specified) | -2 | 4 | + | -3 | 100
COCCCn1c(C)nc2c(c1=O)c1nc3ccccc3nc1n2CCc1ccccc1 | 0 | -4 | + | 38 | 97
CC(=O)Nc1cc(-c2ccc(N3CCN(C)CC3)cc2)cn2c(-c3ccccc3)cnc12 | -1 | 4 | i | 1 | 113
Oc1c(C(c2ccccn2)N2CCCCC2)cc(Cl)c2cccnc12 (stereo unspecified) | 14 | 4 | i | -2 | 98
CCC(C)Sc1cccc(-c2nc3cc(C)ccn3c2NC2CCCCC2)c1 (stereo unspecified) | -3 | -4 | +! | -2 | 107
O=C(c1cccc(Cl)c1)N1CCC2(CC1)NCCc1[nH]cnc12 | 1 | 3 | i | 52* | 95
O=C(NCC[C@H]1CC[C@@H](NC(=O)C2CCCC2)[C@H](CO)O1)Nc1ccc(Cl)cc1 | · | -4 | · | · | ·
COc1cc(-c2cc(=O)c3c(O)c(OC)c(OC)cc3o2)cc(OC)c1O | 14 | 6 | i | 89* | 98
CC1CCC(NC(=S)NCCN(C)C)CC1 (stereo unspecified) | -1 | -7 | i | -11 | 98
COC(=O)C[C@H]1C[C@H]2c3cc(NC(=O)Nc4ccc(OC)cc4)ccc3O[C@H]2[C@H](CO)O1 | · | -5 | · | · | ·
COc1ccc(CN(C)C[C@@H]2OCCCC[C@@H](C)Oc3ccc(NC(=O)Cc4ccccc4)cc3C(=O)N([C@H](C)CO)C[C@H]2C)cc1 | · | 3 | · | · | ·
CC1(C)CC(=O)C(C2C3=C(CC(C)(C)CC3=O)Oc3ccccc32)C(=O)C1 (stereo unspecified) | -2 | · | i | -30 | 102
c1ccc(N2CCN(c3nc(-c4ccccn4)nc4ccccc34)CC2)cc1 | 2 | -8 | i | -26 | 88
CCC(C)NC(=O)CN1C(=O)c2cccc3cccc1c23 (stereo unspecified) | 0 | -8 | i | -2 | 100
CCOc1ccc(OCc2cccc(C(=O)N3CCCCCC3)c2)cc1 | -9 | · | i | 8 | 90
COc1ccccc1C(=O)Nc1ccc2c(c1)OC[C@H](C)N(C)C[C@H](C)[C@@H](OC)CN(C)C2=O | · | 10 | · | · | ·
C[C@@H]1CN([C@@H](C)CO)S(=O)(=O)c2ccc(C#CC3CC3)cc2O[C@H]1CN(C)C(=O)Cc1ccncc1 | · | -6 | · | · | ·
